Measurements: PubChem BioAssay (NCATS)
Inconclusive results are not listed. The source made the active and inactive calls. Unless noted, calls come from the whole dose curve; as a rule, active = well fitted curve in the direction sought with a large enough effect; inconclusive = small, poorly fitted or top-dose-only effect, or another doubt; inactive = no such curve, though single readings can be large; an effect the other way counts as inactive or inconclusive.

Experiments:
[1] = qHTS Assay for Identification of Small Molecule Antagonists for NFkB Signaling Pathway (AID 895; active = well fitted inhibition curve with a large enough effect in the signal ratio, with a control signal flat, not every such curve was filed as active; the % refers to the signal ratio; note: potency is the fitted concentration of half-maximal effect)
Outline: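 NFkB-bla ME-180 cervical carcinoma cells with beta-lactamase reporter under NFkB response element; compounds added, then TNF alpha at 10 pM final (EC50), 5 h at 37 C. LiveBLAzer substrate 2 h, room temperature; emission 460/530 nm at 405 nm excitation.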

[2] = molecular target: Cytochrome P450 2C19 (Homo sapiens) (UniProt P33261); experiment: qHTS Assay for Inhibitors and Substrates of Cytochrome P450 2C19 (AID 899); note: nearly all actives have a fitted effect of over 60% in size; note: potency is the fitted concentration of half-maximal effect
Outline: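 In 50mM KPO4, the reaction held 5nM enzyme and KM-level (10uM) Luciferin-H EGE; it ran 60 min at 37C after NADPH regeneration and a 10 min compound preincubation. Luminescence values were scaled to 57uM ketoconazole as complete inhibition.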

[3] = qHTS Assay for Identification of Small Molecule Agonists for Thrombopoietin (TPO) Signaling Pathway (AID 917); note: % is set by controls: 0 for no effect and ±100 for the full control effect
Outline: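 Stimulation at the TPO EC50 (26 pM final) was used to detect activators. Ba/F3 mouse cells bearing human TPO receptor and a luciferase reporter under the Glycoprotein IIb promoter were exposed to compounds for 24 hrs at 37 C.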

[4] = Cell Viability - LYMP2-001 (AID 921);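 note: series mostly up to about 92 µM; 0% = DMSO only and full inhibition = tetraoctylammonium bromide control wells; nearly all actives have a fitted effect of over 70% in size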
Outline: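 Human lymphoblastoid LYMP2-001 cells, 2500 per well, in complete medium, treated 24 h at 37 C. Viability from cellular ATP by CellTiter-Glo luminescence; AC50 from Hill-equation fits of qHTS concentration-response.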

[5] = molecular target: Muscarinic acetylcholine receptor M1 (Rattus norvegicus) (UniProt P08482); experiment: qHTS Assay for Antagonists of Acetylcholine Muscarinic M1 Receptor: Kinetic Measurement of Intracellular Calcium Response (AID 943);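 note: Fluo-4 calcium signal as peak divided by basal fluorescence over 4 min; series mostly up to about 35 µM; nearly all actives have a fitted effect of over 75% in size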
Outline: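 Quantitative HTS in CHO-M1 (rat receptor) cells: 10 min compound exposure ahead of 100 nM carbachol, Fluo-4 fluorescence followed 4 min, value expressed as peak-to-basal ratio.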

[6] = molecular target: Muscarinic acetylcholine receptor M1 (Rattus norvegicus) (UniProt P08482); experiment: qHTS Assay for Antagonists of Acetylcholine Muscarinic M1 Receptor: Measurement of IP-One Response (AID 944); note: nearly all actives have a fitted effect of over 75% in size
Outline: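 Antagonism was measured as loss of carbachol-driven (EC80) IP1 accumulation in CHO cells carrying rat M1, using a homogeneous IP-One TR-FRET kit read at 620 and 665 nm.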

[7] = molecular target: Pyruvate kinase (Leishmania mexicana) (UniProt Q27686); experiment: qHTS Validation Assay for Inhibitors of Leishmania Mexicana Pyruvate Kinase (AID 945);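 note: 0% = DMSO only neutral control wells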
Outline: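 The enzyme is a highly purified E451W mutant of LmPYK used at 0.2 nM. It converts 0.5 mM PEP and 0.1 mM ADP over 1 h at room temperature; product ATP is quantified by luciferase luminescence relative to DMSO controls.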

[8] = MultiTox-Fluor Cytotoxicity Assay - LYMP1-001 - Dead Cells (AID 946)
Outline: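 Seed 2500 LYMP1-001 cells/well, incubate 5 hr at 37 C; add compound, 16 hr at 37 C; add MultiTox-Fluor reagent, 60 min RT; read dead-cell fluorescence Ex/Em=485/520. Normalize to DMSO and 15 uM tetraoctylammonium bromide.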

[9] = MultiTox-Fluor Cytotoxicity Assay - LYMP1-001 - Live Cells (AID 947);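 note: 0% = DMSO only and full inhibition = tetraoctylammonium bromide control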
Description: NIH Chemical Genomics Center [NCGC]
NIH Molecular Libraries Screening Centers Network [MLSCN]
National Institutes of Environmental Health Sciences [NIEHS]
National Toxicology Program [NTP]
We have developed a 1536-well cell-based assay for quantitative high throughput screening (qHTS) against a number of cell lines to determine in vitro cytotoxicity of small molecules. This particular assay uses a human lymphoblastoid cell line (LYMP1-001) purchased from Coriell Institute.
NCGC Assay Protocol Summary:
The MultiTox-Fluor Cytotoxicity Assay (Promega) is a homogeneous method to simultaneously measure the relative number of live and dead cells in culture by detecting changes in cell membrane integrity. There are two fluorogenic peptide substrates in the assay reagent. Viable cells are determined when the cell-permeant substrate (GF-AFC) enters the cell and is cleaved by protease from live cells resulting in liberated fluorophore. […] The dead cells are determined by using fluorogenic cell-impermeant peptide substrate (bis-AAF-R110) which cleaved by dead cell proteases leaking from damaged cell membrane.
Using the MultiTox-Fluor Cytotoxicity Assay, the relative number of live cells was measured in the lymphoblastoid cell line with complete culture medium following compound treatment for 16 hours. […] AC50 values were determined from concentration-response data modeled with the standard Hill equation. […]

[10] = Cell Viability - LYMP1-002 - Assay at 16 hr (AID 948);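 note: 0% = DMSO alone and full effect = 92 µM tetraoctylammonium bromide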
Outline: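 LYMP1-002 human lymphoblastoid cells, 2500/well, were treated with compounds for 16 hr at 37 C in complete medium. Viability was read as intracellular ATP by CellTiter-Glo luminescence, and AC50 was derived from a Hill fit to concentration-response data.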

[11] = molecular target: Pyruvate kinase PKM (Homo sapiens) (UniProt P14618); experiment: qHTS Assay for Activators of Human Muscle Pyruvate Kinase (AID 954; active = well fitted curve in the direction sought with a large enough effect, not every such curve was filed as active;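 note: 0% = uninhibited enzyme and -100% = no enzyme or full thiadiazolimine inhibition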)
Outline: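 PKM2, human, >95% pure, 0.1 nM; PEP 0.5 mM (Km), ADP 0.1 mM; 50 mM imidazole pH 7.2, 50 mM KCl, 0.01% Tween 20, 0.05% BSA; 1 h RT; luciferase luminescence readout.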

[12] = MultiTox-Fluor Cytotoxicity Assay - LYMP1-002 - Live Cells (AID 955); note: % is set by controls: 0 for no effect and ±100 for the full control effect
Outline: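 In this qHTS viability format, lymphoblastoid cells (LYMP1-002, human) received compound for 16 hr at 37 C. Fluorogenic GF-AFC cleavage by viable cells was detected at 405/510 nm after 1 h at room temperature.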

[13] = MultiTox-Fluor Cytotoxicity Assay - LYMP1-003 - Dead Cells (AID 961); note: nearly all actives have a fitted effect of over 70% in size
Outline: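 LYMP1-003 lymphoblastoid, 2500 cells/well, 5 hr settle then 16 hr cpd at 37 C; MultiTox-Fluor reagent 60 min RT; Ex/Em 485/520 dead-cell signal; norm. DMSO = 0%, 15 uM tetraoctylammonium bromide = 100%; Hill AC50.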

[14] = qHTS Assay for Identification of Small Molecule Agonists for Hypoxia Response Element Signaling Pathway (AID 914; active = well fitted activation curve with a large enough effect in the signal ratio, with a control signal flat, not every such curve was filed as active; the % refers to the signal ratio; note: % of control where 0% means no effect); settings: ME-180 (cervical carcinoma) HRE-bla reporter, beta-lactamase ratio, CoCl2, 17 h; activation: stronger effect = higher value
Outline: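 Cells were plated overnight, pin-dosed with compound in a titration series, co-stimulated with EC50 CoCl2 and incubated 17 hours at 37 degrees Celsius. CCF4 substrate was then loaded, and AC50 values came from the 460nm/530nm ratio.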

[15] = MultiTox-Fluor Cytotoxicity Assay - LYMP1-002 - Dead Cells (AID 960); note: nearly all actives have a fitted effect of over 60% in size
Outline: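 Concentration-dependent increases in membrane-leaked protease activity are quantified in LYMP1-002 cells after 16 hr treatment; values are normalized against DMSO and tetraoctylammonium bromide (15 uM) controls and AC50 derived by Hill modeling.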

[16] = Confirmation and Secondary Assay for Modulators of Hemoglobin Beta Chain Splicing at IVS2 654 locus (AID 910);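 note: per-well total GFP intensity by laser scanning cytometry after 2-day treatment; % of control where 0% means no effect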
Outline: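 HeLa cells stably carrying EGFP interrupted by mutant beta-globin IVS2-654 intron (CMV-driven) were treated with compound for 2 days at 37C; corrected splicing was scored as total peak GFP intensity per well (488 nm excitation, 500-520 nm emission).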

[17] = Confirmation and Secondary Assay for Modulators of Hemoglobin Beta Chain Splicing at IVS2 705 locus (AID 930);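 note: HeLa cells stably expressing the EGFP-705 splicing reporter; GFP fluorescence per well restored by corrected splicing of the IVS2-705 intron in EGFP; series mostly up to about 46 µM; % of control where 0% means no effect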
Outline: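 Splice-correction reporter: EGFP cDNA split by beta-globin intron 2 bearing the 705 mutation, stably in HeLa. Compound incubation 2 days, 37C; fluorescent objects 5-250 µm summed per well.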

[18] = molecular target: Pyruvate kinase PKM (Homo sapiens) (UniProt P14618); experiment: qHTS Assay for Inhibitors of Human Muscle Pyruvate Kinase (AID 958)
Outline: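 Compound pinned into substrate mix (0.5 mM PEP, 0.1 mM ADP), then 0.1 nM PKM2 added; 1 h, RT. Stop/detection luciferase reagent added, luminescence read. Normalized to no-inhibition and no-enzyme or reference-inhibitor controls.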

Cytochrome P450 2C19 (Homo sapiens), sequence (P33261 whole entry, looked up): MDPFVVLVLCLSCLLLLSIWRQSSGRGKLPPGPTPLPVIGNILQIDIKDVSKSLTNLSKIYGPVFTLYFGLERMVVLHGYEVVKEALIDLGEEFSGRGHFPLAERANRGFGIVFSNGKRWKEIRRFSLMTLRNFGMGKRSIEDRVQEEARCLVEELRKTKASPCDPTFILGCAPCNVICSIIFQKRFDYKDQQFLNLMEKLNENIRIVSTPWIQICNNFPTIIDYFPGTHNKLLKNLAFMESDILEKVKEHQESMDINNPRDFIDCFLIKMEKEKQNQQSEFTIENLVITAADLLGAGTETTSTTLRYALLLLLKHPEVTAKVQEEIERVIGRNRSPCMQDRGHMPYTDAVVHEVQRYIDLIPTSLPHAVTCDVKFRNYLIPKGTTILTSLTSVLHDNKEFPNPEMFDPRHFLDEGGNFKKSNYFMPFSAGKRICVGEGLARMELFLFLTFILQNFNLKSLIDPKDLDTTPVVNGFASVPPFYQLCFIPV
Muscarinic acetylcholine receptor M1 (Rattus norvegicus), sequence (P08482 whole entry, looked up): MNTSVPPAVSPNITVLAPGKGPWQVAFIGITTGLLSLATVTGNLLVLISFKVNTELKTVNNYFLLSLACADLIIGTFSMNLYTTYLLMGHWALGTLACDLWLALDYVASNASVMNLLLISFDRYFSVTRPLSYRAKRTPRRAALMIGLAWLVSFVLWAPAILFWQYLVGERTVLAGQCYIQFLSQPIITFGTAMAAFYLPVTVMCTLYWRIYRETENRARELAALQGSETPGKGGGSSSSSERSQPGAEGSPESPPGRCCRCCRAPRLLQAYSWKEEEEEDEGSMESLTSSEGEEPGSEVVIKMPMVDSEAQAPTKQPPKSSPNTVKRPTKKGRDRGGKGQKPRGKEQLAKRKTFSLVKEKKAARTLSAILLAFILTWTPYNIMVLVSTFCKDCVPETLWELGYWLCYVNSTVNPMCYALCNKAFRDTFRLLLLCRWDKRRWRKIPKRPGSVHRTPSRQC
Pyruvate kinase (Leishmania mexicana), sequence (Q27686 2-499 E452W): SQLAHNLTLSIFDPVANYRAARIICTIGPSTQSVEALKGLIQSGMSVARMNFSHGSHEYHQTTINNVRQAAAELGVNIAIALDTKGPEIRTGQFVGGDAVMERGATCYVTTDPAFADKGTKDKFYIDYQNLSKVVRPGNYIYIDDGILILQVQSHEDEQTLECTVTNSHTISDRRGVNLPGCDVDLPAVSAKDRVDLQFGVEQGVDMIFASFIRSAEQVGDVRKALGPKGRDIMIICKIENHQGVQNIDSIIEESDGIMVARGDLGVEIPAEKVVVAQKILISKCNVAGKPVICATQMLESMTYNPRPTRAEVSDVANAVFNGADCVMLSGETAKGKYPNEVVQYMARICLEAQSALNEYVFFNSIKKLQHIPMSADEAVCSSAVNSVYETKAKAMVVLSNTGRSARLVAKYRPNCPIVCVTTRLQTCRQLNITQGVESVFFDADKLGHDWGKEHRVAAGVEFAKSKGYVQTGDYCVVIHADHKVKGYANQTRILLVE
Pyruvate kinase PKM (Homo sapiens), sequence (P14618 whole entry, looked up): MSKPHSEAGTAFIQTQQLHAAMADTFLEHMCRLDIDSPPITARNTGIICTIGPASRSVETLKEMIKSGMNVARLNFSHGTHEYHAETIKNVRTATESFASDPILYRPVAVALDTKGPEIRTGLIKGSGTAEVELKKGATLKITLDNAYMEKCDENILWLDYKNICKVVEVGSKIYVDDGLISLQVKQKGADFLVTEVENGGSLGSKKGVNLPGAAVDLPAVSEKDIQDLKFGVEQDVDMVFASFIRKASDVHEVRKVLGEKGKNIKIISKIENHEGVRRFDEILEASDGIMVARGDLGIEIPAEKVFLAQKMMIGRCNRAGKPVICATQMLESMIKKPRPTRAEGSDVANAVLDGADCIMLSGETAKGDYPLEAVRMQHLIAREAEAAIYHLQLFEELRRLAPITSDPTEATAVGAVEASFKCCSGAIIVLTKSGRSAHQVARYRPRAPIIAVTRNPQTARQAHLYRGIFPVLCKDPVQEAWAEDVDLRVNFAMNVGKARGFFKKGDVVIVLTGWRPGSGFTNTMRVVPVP

NC(=O)c1ccccc1
inactive: Potency [1] | Potency [2] | Potency [3] | outcome [4] | Potency [5] | Potency [6] | Potency [7] | outcome [8] | outcome [9] | outcome [10] | outcome [11] | outcome [12] | outcome [13]

CNc1cc(NS(=O)(=O)c2ccc(N)cc2)nc(NC)n1
inactive: Potency [1] | Potency [2] | Potency [3] | Potency [5] | Potency [7]

O=c1onc2cnc3ccccc3n12
active: Potency [1] 5.62 µM
inactive: Potency [2] | Potency [3] | Potency [6] | Potency [7] | outcome [11]

COc1cc2c(CCNC(C)=O)c[nH]c2cc1O
inactive: Potency [1] | Potency [3] | Potency [5] | Potency [6] | Potency [7] | outcome [11]

[Li+]
inactive: Potency [1] | activation [14] 9.95% | Potency [3] | Potency [6] | Potency [7]

CC(=O)C(C)=O
inactive: Potency [1] | Potency [2] | outcome [4] | Potency [6] | Potency [7] | outcome [8] | outcome [9] | outcome [10] | outcome [11] | outcome [12] | outcome [15] | outcome [13]

O=C(O)/C(=C/c1c(C(=O)O)[nH]c2cc(Cl)cc(Cl)c12)c1ccccc1
inactive: Potency [1] | Potency [3] | Potency [5] | Potency [6] | Potency [7]

O=C(O)C1=CC(=C(c2ccc(O)c(C(=O)O)c2)c2ccc(O)c(C(=O)O)c2)C=CC1=O
inactive: Potency [1] | Potency [16] | outcome [17] | Potency [6] | Potency [7] | Potency [18]

CCCCCCN(CCCCCC)C(=O)Cc1c(-c2ccc(F)cc2)[nH]c2ccccc12
active: Potency [2] 3.98 µM
inactive: Potency [1] | Potency [6] | Potency [7]

NS(=O)(=O)c1cccc2c1c([N+](=O)[O-])cc1nc(O)c(O)nc12
inactive: Potency [1] | Potency [3] | Potency [5] | Potency [6] | Potency [7] | Potency [18]
